From PubChem BioAssay (EPA / NIEHS) come the findings set out here.

The AC50 is the concentration giving half of the maximal activity seen.

Test [1] is described as follows: ATG_CRE_CIS: Attagene CIS-FACTORIAL HepG2 Assay for human cAMP Responsive Element (CRE) binding protein 3 (AID 2282926). To be noted: HepG2 CRE cis-reporter, Attagene multiplexed mRNA; actives raise or lower the signal. In short, it runs like this: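 Multiplexed transcription-unit reporters transfected into HepG2; 24 h dosing; RT-PCR/capillary electrophoresis fluorescence read-out; bidirectional fit vs DMSO.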

The target in test [2] is CCAAT/enhancer-binding protein beta (Homo sapiens) (UniProt P17676). Kind of test: ATG_C_EBP_CIS: Attagene CIS-FACTORIAL HepG2 Assay for human CCAAT/Enhancer Binding Protein (C/EBP) beta (AID 2282927). To be noted: HepG2 Attagene cis-factorial transcription factor reporter; actives raise or lower the signal. Summed up: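 Endogenous C/EBPb-driven reporter transcripts measured in transfected human HepG2 cells at 24 h via RT-PCR and capillary electrophoresis of labelled fragments. Activity fitted in both directions relative to DMSO baseline.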

Test [3] is described as follows: ATG_CMV_CIS: Attagene CIS-FACTORIAL HepG2 Assay for human CMV (Internal Marker) (AID 2282928).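 Further: endpoint acts as a background internal control marker rather than a target.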 To be noted: HepG2 CMV promoter reporter, transcription factor profiling; actives raise or lower the signal. Summed up:
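Cell system: HepG2, transiently transfected multiple reporter units under cis promoters. Exposure: 24 h. Detection: RT-PCR, FAM labeling, HpaI digestion, capillary electrophoresis. Analysis: bidirectional, DMSO baseline.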

The nature of test [4]: ATG_DR4_LXR_CIS: Attagene CIS-FACTORIAL HepG2 Assay for human Liver X Receptor (LXR), DR4 submotif (AID 2282929). The settings on record: HepG2 Attagene DR4 cis-reporter, mRNA transcription; actives raise or lower the signal. Summed up: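 Measures endogenous transcription factor activity via a DR4-driven reporter transcript in human HepG2 cells. Compounds incubated 24 h; mRNA quantified by RT-PCR and capillary electrophoresis, analysed as gain or loss of signal versus DMSO.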

Test [5] can be described thus: ATG_AP_1_CIS: Attagene CIS-FACTORIAL HepG2 Assay for human Activator Protein 1 (AP-1) (AID 2282931). The settings on record: HepG2 Attagene cis-factorial AP-1 reporter mRNA; actives raise or lower the signal. In short, it runs like this:
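Bidirectional concentration-response fitting against DMSO controls. Underlying signal: reporter mRNA from cis-promoter constructs in transiently transfected HepG2, measured after 24 h by RT-PCR and capillary electrophoresis.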

A short description of test [6]: ATG_BRE_CIS: Attagene CIS-FACTORIAL HepG2 Assay for human Bone Morphogenetic Protein (BMP) Response Element (BRE) (AID 2282933). The settings on record: HepG2 BMP response element reporter, Attagene transcription factor profiling; actives raise or lower the signal. Summed up: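 Read-out: reporter mRNA induction quantified by RT-PCR and capillary electrophoresis after 24 h chemical exposure of transfected HepG2 cells. Endogenous factor activity on the BMP response element; gain or loss fitted against DMSO baseline.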

Test [7] in a line: ATG_E_Box_CIS: Attagene CIS-FACTORIAL HepG2 Assay for human Enhancer Box (E-box) (AID 2282936). The settings on record: HepG2 E-box cis-reporter transcription, actives raise or lower the signal. In short, it runs like this:
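Cells: HepG2 (human liver), transient MRTU transfection. Exposure 24 h. RNA → oligo(dT) RT → PCR → 6-FAM label → HpaI → CE. Activity fitted both directions relative to DMSO.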

A short description of test [8]: ATG_M_19_CIS: Attagene CIS-FACTORIAL HepG2 Assay for M19 Transcription Factor (Internal Marker) (AID 2282939). The settings on record: HepG2 Attagene CIS-FACTORIAL M19 internal marker reporter; actives raise or lower the signal. In short, it runs like this: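 Readout: fluorescent reporter-transcript fragments by capillary electrophoresis after RT-PCR. Human HepG2 liver cells carried transfected MRTU constructs reporting endogenous transcription-factor activity; exposure 24 h. Gain or loss of signal fitted relative to DMSO.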

Test [9] in a line: ATG_GATA_CIS: Attagene CIS-FACTORIAL HepG2 Assay for human GATA Binding Protein (AID 2282944). The settings on record: HepG2 GATA cis-element reporter, Attagene multiplex mRNA; actives raise or lower the signal. In short, it runs like this: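 Read-out: fluorescent reporter mRNA fragments resolved by capillary electrophoresis after RT-PCR. Human liver HepG2 cells carried transiently transfected cis-regulated reporter constructs; chemicals incubated 24 h; gain or loss of signal fitted relative to DMSO.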

A short description of test [10]: ATG_ISRE_CIS: Attagene CIS-FACTORIAL HepG2 Assay for human Interferon Regulatory Factor 1 (IRF1) binding to an Interferon-Stimulated Response Element (ISRE) (AID 2282948). To be noted: HepG2 ISRE cis-reporter (Attagene), mRNA transcription readout; actives raise or lower the signal. In short, it runs like this: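 Quantitation relies on labelled RT-PCR fragments separated by capillary electrophoresis. Human HepG2 cells bearing cis-promoter reporter constructs were treated 24 h; DMSO served as baseline for bidirectional fitting.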

A short description of test [11]: ATG_M_32_CIS: Attagene CIS-FACTORIAL HepG2 Assay for M32 Transcription Factor (Internal Marker) (AID 2282949).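 Further: background control marker of the multiplexed CIS panel rather than a real target.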 The settings on record: HepG2 Attagene cis-factorial M32 reporter, mRNA; actives raise or lower the signal. Summed up:
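Fluorescent capillary electrophoresis peaks of HpaI-digested, FAM-labelled RT-PCR reporter products give the signal. Source: transiently transfected human liver HepG2 cells, 24 h after chemical dosing; bidirectional fitting against DMSO.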

Test [12] is described as follows: ATG_M_06_CIS: Attagene CIS-FACTORIAL HepG2 Assay for M06 Transcription Factor (Internal Marker) (AID 2282950). To be noted: HepG2 Attagene CIS-FACTORIAL M06 internal marker reporter; actives raise or lower the signal. In short, it runs like this: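 Terse: HepG2, transient MRTU transfection (FuGene 6), 24 h dosing; total RNA, oligo(dT) RT, PCR, FAM label, HpaI cut, capillary electrophoresis; bidirectional fit vs DMSO baseline; background-control endpoint.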

Test [13] is described as follows: ATG_MRE_CIS: Attagene CIS-FACTORIAL HepG2 Assay for human Metal Responsive Element (MRE) (AID 2282954). To be noted: HepG2 MRE cis-reporter transcription, Attagene multiplex; actives raise or lower the signal. In short, it runs like this: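 Transient MRTU transfection of HepG2 (FuGene 6); 24 h dosing; total RNA → oligo(dT) RT, PCR, 6-FAM primer extension, HpaI cut, CE. Bidirectional fit vs DMSO.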

In test [14] the target is Paired box protein Pax-6 (Homo sapiens) (UniProt P26367). Kind of test: ATG_Pax6_CIS: Attagene CIS-FACTORIAL HepG2 Assay for human Paired Box 6 (PAX6) (AID 2282956). The settings on record: HepG2 CIS-FACTORIAL PAX6 reporter transcription, RNA readout; actives raise or lower the signal. In short, it runs like this: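 After twenty-four hours of chemical exposure, transfected HepG2 cells are harvested for RNA. Cis-promoter reporter transcripts are amplified, fluorescently labelled and sized by capillary electrophoresis, with gain and loss of signal scored against DMSO.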

The nature of test [15]: ATG_PXRE_CIS: Attagene CIS-FACTORIAL HepG2 Assay for human Pregnane X Receptor Element (PXRE) (AID 2282957). The settings on record: HepG2 Attagene CIS-FACTORIAL PXRE reporter, mRNA; actives raise or lower the signal. Summed up: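 Cells: HepG2, transiently transfected reporter units under cis promoter control. Exposure: 24 h. Detection: reporter mRNA via RT-PCR/CE fluorescence; bidirectional fitting, DMSO-referenced.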

Test [16] can be described thus: ATG_Sox_CIS: Attagene CIS-FACTORIAL HepG2 Assay for human SRY-box transcription factor (SOX) (AID 2282960). To be noted: HepG2 Attagene cis-factorial SOX reporter, mRNA; actives raise or lower the signal. In short, it runs like this: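 After 24 h of chemical treatment, transfected HepG2 reporter cells are lysed for total RNA. Transcript levels come from RT-PCR with labelled primer extension and capillary electrophoresis, analysed bidirectionally versus DMSO.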

For test [17], the target named is Transcription factor Sp1 (Homo sapiens) (UniProt P08047). Kind of test: ATG_Sp1_CIS: Attagene CIS-FACTORIAL HepG2 Assay for human Specificity Protein 1 (Sp1) (AID 2282961). The settings on record: HepG2 Sp1 cis-reporter transcription, actives raise or lower the signal. Summed up:
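Sp1-driven reporter mRNA, read as capillary electrophoresis fluorescence after RT-PCR, in transiently transfected HepG2 cells dosed for 24 h; signal change in either direction relative to DMSO.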

The nature of test [18]: ATG_TA_CIS: Attagene CIS-FACTORIAL HepG2 Assay for human TA Basal Promoter (AID 2282964). The settings on record: HepG2 Attagene CIS-factorial TA basal promoter reporter; actives raise or lower the signal. Summed up: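 Transfected HepG2, 24 h compound exposure; RNA → RT-PCR → FAM primer extension → HpaI cut → CE fluorescence. Gain/loss-of-signal fitted against DMSO negative control. Background-control readout.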

Test [19] is described as follows: ATG_TCF_b_cat_CIS: Attagene CIS-FACTORIAL HepG2 Assay for human T-Cell-Factor with beta-catenin (TCF/b-cat) (AID 2282965). The settings on record: HepG2 TCF/beta-catenin cis-reporter transcription, actives raise or lower the signal. In short, it runs like this: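 Endogenous TCF/LEF activity read as reporter transcript level via RT-PCR and capillary electrophoresis fluorescence in transfected HepG2, 24 h exposure; gain or loss of signal fitted against DMSO controls.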

Test [20] can be described thus: ATG_TAL_CIS: Attagene CIS-FACTORIAL HepG2 Assay for human TAL Basal Promoter (AID 2282966).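 Further: background control endpoint measuring basal TAL promoter reporter mRNA not a specific factor.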 The settings on record: HepG2 Attagene cis-factorial TAL promoter reporter; actives raise or lower the signal. In short, it runs like this:
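RT-PCR plus capillary electrophoresis quantifies reporter mRNA induction in transiently transfected HepG2 cells after 24 h chemical treatment. DMSO serves as negative control and baseline for bidirectional fitting.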

Calls of active or inactive are those of the source. How the source made its calls: active means hit-call score of the fitted dose curve at least 0.9, where 1 is the maximum; inactive means score below 0.9.

Chain of Paired box protein Pax-6 (Homo sapiens) (P26367 whole entry, looked up): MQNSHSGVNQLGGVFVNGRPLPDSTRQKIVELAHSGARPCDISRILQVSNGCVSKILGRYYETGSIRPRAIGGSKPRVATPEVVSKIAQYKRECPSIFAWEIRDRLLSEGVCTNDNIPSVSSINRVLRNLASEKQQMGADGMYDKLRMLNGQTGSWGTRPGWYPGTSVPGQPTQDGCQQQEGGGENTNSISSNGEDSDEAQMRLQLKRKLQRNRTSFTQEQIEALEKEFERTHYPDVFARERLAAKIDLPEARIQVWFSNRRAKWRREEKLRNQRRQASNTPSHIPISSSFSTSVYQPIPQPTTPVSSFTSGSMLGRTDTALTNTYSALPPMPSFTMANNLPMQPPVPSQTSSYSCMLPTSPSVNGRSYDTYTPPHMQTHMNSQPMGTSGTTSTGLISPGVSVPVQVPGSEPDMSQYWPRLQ
Chain of Transcription factor Sp1 (Homo sapiens) (P08047 whole entry, looked up): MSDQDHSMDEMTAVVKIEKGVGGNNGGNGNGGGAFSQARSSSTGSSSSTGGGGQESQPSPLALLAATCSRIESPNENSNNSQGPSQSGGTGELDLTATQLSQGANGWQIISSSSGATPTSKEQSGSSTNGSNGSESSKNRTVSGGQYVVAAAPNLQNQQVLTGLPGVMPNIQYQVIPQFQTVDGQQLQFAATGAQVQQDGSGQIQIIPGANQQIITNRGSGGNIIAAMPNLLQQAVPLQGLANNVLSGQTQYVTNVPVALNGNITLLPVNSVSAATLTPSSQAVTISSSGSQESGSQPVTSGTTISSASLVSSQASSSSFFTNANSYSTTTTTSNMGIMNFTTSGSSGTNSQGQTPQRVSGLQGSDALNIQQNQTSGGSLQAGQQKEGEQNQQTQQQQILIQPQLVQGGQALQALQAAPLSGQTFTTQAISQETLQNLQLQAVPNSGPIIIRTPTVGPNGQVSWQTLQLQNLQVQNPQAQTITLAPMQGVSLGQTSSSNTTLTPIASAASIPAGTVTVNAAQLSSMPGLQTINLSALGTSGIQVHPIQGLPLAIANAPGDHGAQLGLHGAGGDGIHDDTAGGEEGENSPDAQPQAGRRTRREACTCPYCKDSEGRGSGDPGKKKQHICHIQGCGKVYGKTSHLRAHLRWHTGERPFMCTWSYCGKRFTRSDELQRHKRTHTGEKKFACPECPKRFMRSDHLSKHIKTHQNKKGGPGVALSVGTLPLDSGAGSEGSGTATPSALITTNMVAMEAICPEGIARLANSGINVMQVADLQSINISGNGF
Chain of CCAAT/enhancer-binding protein beta (Homo sapiens) (P17676 whole entry, looked up, the tested form may be a part): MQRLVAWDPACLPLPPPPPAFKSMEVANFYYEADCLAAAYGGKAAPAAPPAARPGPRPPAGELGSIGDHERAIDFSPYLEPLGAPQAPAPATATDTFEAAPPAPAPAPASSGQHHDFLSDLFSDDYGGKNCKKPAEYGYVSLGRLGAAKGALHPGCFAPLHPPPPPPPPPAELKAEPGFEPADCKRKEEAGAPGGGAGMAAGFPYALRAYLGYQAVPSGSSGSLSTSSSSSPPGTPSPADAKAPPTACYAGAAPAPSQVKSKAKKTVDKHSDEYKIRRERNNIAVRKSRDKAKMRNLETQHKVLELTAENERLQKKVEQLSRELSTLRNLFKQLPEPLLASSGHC

Turning to `CC/C=C\CC1=C(C)CCC1=O`, the outcome in test [1], in test [2], in test [3], in test [4], in test [5] and in [6] was inactive. In addition, the outcome in test [7], in [8], in test [9], in [10], in test [11] and in test [12] was inactive. Also, the call in [13], in test [14], in test [16], in test [17], in test [18] and in test [19] was inactive. Further, the result in test [20] was inactive. In addition, the AC50 in [15] is 6.38 µM (active).

As for `COc1ccccc1OCC(O)CO` (stereo not given), the molecule was classed as inactive in [1], in test [2], in test [3], in test [4], in [5] and in test [6]. The outcome in [7], in test [8], in test [9], in test [10], in test [11] and in test [12] was inactive. In addition, the result in [13], in [14], in test [15], in test [16], in test [17] and in test [18] was inactive. Besides, the result in test [19] and in test [20] was inactive.

`CN(C)c1ccc(C(c2ccccc2)c2ccc(N(C)C)cc2)cc1`: the molecule was called inactive in [1], in test [2], in test [3], in [4], in test [7] and in [8]. Also, the result in [9], in test [10], in test [11], in test [12], in test [13] and in test [14] was inactive. For the same molecule, the molecule was classed as inactive in test [16], in test [17], in test [18], in test [19] and in [20]. The results for the AC50 in [5], in test [6] and in test [15] were 100 µM (active), 100 µM (active) and 3.06 µM (active), respectively.
